Data on 30 compounds can be found in ChEMBL document CHEMBL3988442, “University of Dundee, Small-Polar-MMV Screening Library” (2021).

In the experiment the target is T1, Methionyl-tRNA synthetase, putative (Leishmania donovani (strain BPK282A1)) (UniProt E9BF75).
T1 sequence (whole entry): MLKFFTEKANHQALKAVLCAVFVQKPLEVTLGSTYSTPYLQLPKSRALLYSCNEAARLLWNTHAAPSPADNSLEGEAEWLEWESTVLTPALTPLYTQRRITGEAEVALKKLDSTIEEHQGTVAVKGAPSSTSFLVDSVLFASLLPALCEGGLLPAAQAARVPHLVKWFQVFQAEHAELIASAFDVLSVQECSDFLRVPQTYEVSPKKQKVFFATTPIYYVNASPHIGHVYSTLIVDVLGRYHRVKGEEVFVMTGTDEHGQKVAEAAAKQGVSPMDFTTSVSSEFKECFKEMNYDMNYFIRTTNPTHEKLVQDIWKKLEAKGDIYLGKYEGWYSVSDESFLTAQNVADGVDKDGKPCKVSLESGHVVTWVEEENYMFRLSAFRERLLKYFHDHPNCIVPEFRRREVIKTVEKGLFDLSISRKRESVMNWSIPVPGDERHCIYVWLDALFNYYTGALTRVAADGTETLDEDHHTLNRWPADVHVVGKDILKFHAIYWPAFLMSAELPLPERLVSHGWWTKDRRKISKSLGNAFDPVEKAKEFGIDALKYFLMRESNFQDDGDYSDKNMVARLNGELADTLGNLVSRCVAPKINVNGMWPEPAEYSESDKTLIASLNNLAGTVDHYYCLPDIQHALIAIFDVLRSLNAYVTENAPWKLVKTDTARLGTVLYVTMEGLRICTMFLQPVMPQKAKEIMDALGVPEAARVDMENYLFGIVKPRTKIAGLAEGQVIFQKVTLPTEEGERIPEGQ
The experiment is described as follows: Leishmania donovani Methionine tRNA synthetase (LdMetRS):v7. Dose response assay. It is filed as functional. On the set-up: conc 80 nM, time 150 minutes.

A value given as a limit tells only on which side of the number the result lay.

For `CC(C)C[C@@H](N)COc1cccc(F)c1Oc1cccc(Cl)c1`, the PXC50 amounted to 4.03 (BOTTOM 1.372222408, HILLSLOPE 1.087653332, MAX_EFFECT 50.72463768, TOP 100.0) and 4.11 (BOTTOM -0.306407193, HILLSLOPE 1.563618531, MAX_EFFECT 56.92963753, TOP 100.0).
`CCc1nc(N2CCCC2C(=O)O)c2c3c(sc2n1)CCC3` (stereo not given) gave a PXC50 (MAX_EFFECT 9.836065574) below 4 and a PXC50 (MAX_EFFECT 11.76470588) below 4.
With `CNc1ccc2ncc(-c3ccc4onc(N)c4c3)n2n1`, the PXC50 was below 4 (MAX_EFFECT 16.28498728) and below 4 (MAX_EFFECT 18.85964912).
In turn, `CCNC(=O)c1ccc2ccc(N(CC)CC)n2c1` came in with a PXC50 (MAX_EFFECT 16.85185185) below 4 and a PXC50 (MAX_EFFECT 25.35211268) below 4.
`O=C(NCC1(O)CCC(F)(F)CC1)c1cc(=O)c2cc(F)cc(O)c2o1` had a PXC50 (MAX_EFFECT 4.030710173) below 4 and a PXC50 (MAX_EFFECT 10.04784689) below 4.
Regarding `O=C(NCC1(O)CCCCC1)c1cc(=O)c2cc[nH]c(=O)c2o1`, the PXC50 is below 4 (MAX_EFFECT 6.333973129) and below 4 (MAX_EFFECT 9.409888357).
For the compound `Cc1nc(N2CCC(O)CC2)c2c(-c3cccs3)csc2n1`, the PXC50 reads like this: (MAX_EFFECT 8.905852417) below 4; (MAX_EFFECT 9.319899244) below 4.
Compound `CCOC(=O)c1sc2nc(CN3CCCCC3)nc(NC3CC3)c2c1C` displayed a PXC50 (MAX_EFFECT 16.58291457) below 4 and a PXC50 (MAX_EFFECT 18.42751843) below 4.
Consider `Cc1nnc(NCC2(c3ccccc3)CCOCC2)c(C#N)c1C`, for which the PXC50 runs as follows: (MAX_EFFECT 7.981220657) below 4; (MAX_EFFECT 16.48148148) below 4.
As to `O=C(c1c[nH]cn1)N1CCC(F)(F)C2(CCN(c3ncccn3)C2)C1` (stereo not given), the PXC50 (MAX_EFFECT 6.572769953) is below 4 and the PXC50 (MAX_EFFECT 11.2962963) was below 4.
For the compound `CNc1nc(CN2CCOCC2)nc2sc3c(c12)CCC(C)C3` (stereo not given), the PXC50 is, setting by setting: (MAX_EFFECT 4.668304668) below 4; (MAX_EFFECT 7.035175879) below 4.
Take `Cc1nc(NCCCC(=O)O)c2c3c(sc2n1)CCCC3`: the PXC50 is, setting by setting: (MAX_EFFECT 9.823677582) below 4; (MAX_EFFECT 10.43256997) below 4.
For `Cc1sc2nc(-c3cccs3)nc(N(C)CC(=O)N3CCCC3)c2c1C`, the PXC50 is below 4 (MAX_EFFECT 37.40458015) and below 4 (MAX_EFFECT 42.06549118).
Take `COc1ccc(-c2cc(C(F)(F)F)nc(N3CCCCC3)n2)cc1OC`: the PXC50 (MAX_EFFECT 2.702702703) is below 4 and the PXC50 (MAX_EFFECT 3.015075377) was below 4.
In the case of `Cc1nn(C)cc1-c1cc(C(F)(F)F)nc(NC2CCN(C)CC2)n1`, the PXC50 is below 4 (MAX_EFFECT 9.138381201) and below 4 (MAX_EFFECT 9.921671018).
As to `CC(C)N1CCN(c2ccc3ccc(C(=O)NC4CCCC4)cn23)CC1`, the PXC50 is, setting by setting: (BOTTOM 0.093, HILLSLOPE 1.274308059, MAX_EFFECT 67.28971963, TOP 100.0) 4.24; (BOTTOM -1.582312145, HILLSLOPE 1.245531895, MAX_EFFECT 64.39909297, TOP 98.29335099) 4.24.
For the compound `Fc1cccc(OC[C@@H]2CNCCO2)c1Oc1ccc(Cl)cc1`, the PXC50 runs as follows: (MAX_EFFECT 6.609808102) below 4; (MAX_EFFECT 8.902691511) below 4.
Regarding `CC(C)C[C@H](N)COc1ccccc1-c1ccccn1`, the PXC50 (MAX_EFFECT 10.44776119) was below 4 and the PXC50 (MAX_EFFECT 11.38716356) was below 4.
With `CCN(CC)c1ccc2ccc(C(=O)NC3CCCC3)cn12`, the PXC50 runs as follows: (MAX_EFFECT 33.58778626) below 4; (MAX_EFFECT 39.03508772) below 4.
Consider `N[C@H](COc1cccc(F)c1Oc1ccc(Cl)cc1)c1ccccc1`, for which the PXC50 reads like this: (BOTTOM 4.511954534, HILLSLOPE 1.875524354, MAX_EFFECT 67.28778468, TOP 93.68195714) 4.2; (BOTTOM -3.133728258, HILLSLOPE 1.050142996, MAX_EFFECT 53.9445629, TOP 100.0) 4.1.
Consider `O=C(NCC1(O)CCC(F)(F)CC1)c1cc(=O)c2cc(F)ccc2o1`, for which the PXC50 is below 4 (MAX_EFFECT 1.754385965) and below 4 (MAX_EFFECT 9.021113244).
Take `NC(=O)C1CCN(c2cncc(-n3cccn3)n2)CC1`: the PXC50 runs as follows: (MAX_EFFECT 1.936619718) below 4; (MAX_EFFECT 4.750593824) below 4.
Compound `CC(=O)N1CCC(NC(=O)c2ccc3ccc(N4CCN(S(C)(=O)=O)CC4)n3c2)CC1` yielded a PXC50 (BOTTOM 2.919824671, HILLSLOPE 1.594432626, MAX_EFFECT 67.35849057, TOP 70.74594509) of 4.9 and a PXC50 (BOTTOM 3.112441615, HILLSLOPE 1.895765793, MAX_EFFECT 63.92694064, TOP 65.42596591) of 4.95.
As to `CCc1nc(N2CCCC(C(=O)O)C2)c2c3c(sc2n1)CCC3` (stereo not given), the PXC50 is, setting by setting: (MAX_EFFECT 18.93939394) below 4; (MAX_EFFECT 20.91836735) below 4.
On to `CC1CCc2c(Cl)cc(Cl)c(O)c2N1` (stereo not given), for which the PXC50 is, setting by setting: (MAX_EFFECT 23.76425856) below 3; (MAX_EFFECT 24.40604752) below 3.
Take `O=C1CC[C@@H](COc2cccc(F)c2Oc2ccc(Cl)cc2)N1`: the PXC50 runs as follows: (MAX_EFFECT 7.462686567) below 4; (MAX_EFFECT 9.316770186) below 4.
For `COC(=O)CCNc1nc(CN2CCCCC2)nc2sc3c(c12)CCC3`, the PXC50 is, setting by setting: (MAX_EFFECT 7.808564232) below 4.31; (MAX_EFFECT 7.888040712) below 4.
Consider `CC(C)C[C@@H](COc1cccc(F)c1Oc1ccc(Cl)cc1)NS(C)(=O)=O`, for which the PXC50 (MAX_EFFECT 6.609808102) is below 4 and the PXC50 (MAX_EFFECT 8.902691511) was below 4.
Regarding `CNc1nc(C)nc(N2CCc3cc(C(=O)NCc4ccc(-c5nccn5C)cc4Cl)ccc32)n1`, the PXC50 is, setting by setting: (MAX_EFFECT 28.67132867) below 4; (MAX_EFFECT 30.23255814) below 4.
Turning to `Cc1nc(N2C[C@@H](CN3CCCN(C)CC3)[C@@H](CO)C2)c2ccsc2n1`, the PXC50 is, setting by setting: (MAX_EFFECT 12.53263708) below 4; (MAX_EFFECT 15.40469974) below 4.
